Assay in all cases: DAPPL (digital affinity profiling via proximity ligation, sequencing); 10 mM Tris-HCl pH 7.5, 50 mM NaCl, 1 mM DTT, 4% glycerol, room temperature, 30 min; GST-TFs on glutathione beads, 16-mer random dsDNA library, 0.1% formaldehyde crosslink after washing; high values mean tight binding
One assay concerns the target T1, FEV (Homo sapiens, UniProt Q99581 1-238).
T1 sequence: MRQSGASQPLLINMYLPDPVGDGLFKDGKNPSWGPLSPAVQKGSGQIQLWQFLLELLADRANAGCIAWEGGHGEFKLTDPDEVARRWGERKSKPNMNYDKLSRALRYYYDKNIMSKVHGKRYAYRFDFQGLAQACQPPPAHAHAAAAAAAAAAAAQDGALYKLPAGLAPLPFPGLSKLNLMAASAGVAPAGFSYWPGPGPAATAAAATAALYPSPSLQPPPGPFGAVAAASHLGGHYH
Conditions: protein: recombinant; tags: N-terminal GST; dsDNA, one strand shown. The method, boiled down: (§1)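 Human transcription factors fused to GST were expressed in yeast, captured on glutathione beads, given DNA barcodes and pooled with a GST-only negative control. Pools were incubated with 200 nmole of a 16-mer random double-stranded DNA library in Tris/NaCl/DTT/glycerol buffer at room temperature for 30 min. They were then washed, crosslinked with 0.1% formaldehyde, proximity-ligated (BsaI/T4 ligase, 1 h, 37 °C), PCR-amplified and sequenced on an Illumina NextSeq500. Binding signal is each 6-mer's read frequency for a factor divided by its frequency for the GST control.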

In the next assay the target is ETV5 (Homo sapiens, UniProt P41161 1-510). The conditions noted are these: protein: recombinant; tags: N-terminal GST; dsDNA, one strand shown. The procedure, abridged:
as §1

Another assay addresses HSF1 (Homo sapiens, UniProt Q00613 1-529). The conditions noted are these: protein: recombinant; tags: N-terminal GST; chain copies: 3; dsDNA, one strand shown. The procedure, abridged:
as §1

The target of the next assay is T2, SPIC (Homo sapiens, UniProt Q8N5J4 1-248).
T2 sequence: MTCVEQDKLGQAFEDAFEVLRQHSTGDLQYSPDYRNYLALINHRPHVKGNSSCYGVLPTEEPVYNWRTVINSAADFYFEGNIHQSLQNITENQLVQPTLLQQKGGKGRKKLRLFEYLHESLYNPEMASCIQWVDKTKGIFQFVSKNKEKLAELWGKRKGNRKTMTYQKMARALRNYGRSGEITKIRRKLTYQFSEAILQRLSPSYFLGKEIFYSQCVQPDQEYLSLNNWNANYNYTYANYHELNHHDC
The conditions noted are these: protein: recombinant; tags: N-terminal GST; dsDNA, one strand shown. The method, boiled down:
as §1

The next assay deals with ELF4 (Homo sapiens, UniProt Q99607 1-663). Conditions: protein: recombinant; tags: N-terminal GST; dsDNA, one strand shown. The method, boiled down:
as §1

A further assay has as its target T3, ELK4 (Homo sapiens, UniProt P28324-2 1-405).
T3 sequence: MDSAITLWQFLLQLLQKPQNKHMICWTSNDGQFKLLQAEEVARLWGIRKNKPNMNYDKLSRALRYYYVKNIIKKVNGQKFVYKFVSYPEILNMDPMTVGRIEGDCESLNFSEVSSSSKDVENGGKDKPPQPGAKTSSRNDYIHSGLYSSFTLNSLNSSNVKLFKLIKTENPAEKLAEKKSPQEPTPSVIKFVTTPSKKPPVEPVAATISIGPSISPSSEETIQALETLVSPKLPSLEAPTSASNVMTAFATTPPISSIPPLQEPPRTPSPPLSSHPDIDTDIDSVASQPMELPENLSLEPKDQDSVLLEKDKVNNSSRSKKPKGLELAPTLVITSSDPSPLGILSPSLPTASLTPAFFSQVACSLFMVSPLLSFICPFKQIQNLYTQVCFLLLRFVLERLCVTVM
Conditions: protein: recombinant; tags: N-terminal GST; dsDNA, one strand shown. The procedure, abridged:
as §1

Another assay addresses T4, ETV2 (Homo sapiens, UniProt O00321 1-342).
T4 sequence: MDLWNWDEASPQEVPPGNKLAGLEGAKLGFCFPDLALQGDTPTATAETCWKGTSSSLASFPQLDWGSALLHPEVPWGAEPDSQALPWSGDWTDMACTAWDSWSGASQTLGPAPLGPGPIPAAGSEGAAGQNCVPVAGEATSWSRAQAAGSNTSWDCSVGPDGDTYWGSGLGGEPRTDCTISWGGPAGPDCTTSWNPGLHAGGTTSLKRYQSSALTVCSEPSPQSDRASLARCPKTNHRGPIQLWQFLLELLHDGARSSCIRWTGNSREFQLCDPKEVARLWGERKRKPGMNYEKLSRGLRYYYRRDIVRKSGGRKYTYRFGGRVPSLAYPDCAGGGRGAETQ
The conditions noted are these: protein: recombinant; tags: N-terminal GST; dsDNA, one strand shown. The procedure, abridged: as §1

A further assay has as its target T5, ELF3 (Homo sapiens, UniProt P78545 1-371).
T5 sequence: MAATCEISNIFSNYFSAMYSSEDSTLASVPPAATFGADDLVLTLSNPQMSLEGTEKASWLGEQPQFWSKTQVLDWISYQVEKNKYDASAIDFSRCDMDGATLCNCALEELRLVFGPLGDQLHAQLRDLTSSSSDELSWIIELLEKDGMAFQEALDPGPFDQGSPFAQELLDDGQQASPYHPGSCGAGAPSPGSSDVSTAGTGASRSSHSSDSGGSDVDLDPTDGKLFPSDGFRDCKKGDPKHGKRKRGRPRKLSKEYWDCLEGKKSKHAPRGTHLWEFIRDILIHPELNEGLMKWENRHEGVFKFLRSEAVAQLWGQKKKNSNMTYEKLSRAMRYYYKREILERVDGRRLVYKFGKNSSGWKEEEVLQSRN
Conditions: protein: recombinant; tags: N-terminal GST; dsDNA, one strand shown. The method, boiled down: as §1

For another assay, the target named is ETV1 (Homo sapiens, UniProt P50549 1-477). Conditions: protein: recombinant; tags: N-terminal GST; dsDNA, one strand shown. The procedure, abridged:
as §1

Sequence of ETV5 (P41161 whole entry): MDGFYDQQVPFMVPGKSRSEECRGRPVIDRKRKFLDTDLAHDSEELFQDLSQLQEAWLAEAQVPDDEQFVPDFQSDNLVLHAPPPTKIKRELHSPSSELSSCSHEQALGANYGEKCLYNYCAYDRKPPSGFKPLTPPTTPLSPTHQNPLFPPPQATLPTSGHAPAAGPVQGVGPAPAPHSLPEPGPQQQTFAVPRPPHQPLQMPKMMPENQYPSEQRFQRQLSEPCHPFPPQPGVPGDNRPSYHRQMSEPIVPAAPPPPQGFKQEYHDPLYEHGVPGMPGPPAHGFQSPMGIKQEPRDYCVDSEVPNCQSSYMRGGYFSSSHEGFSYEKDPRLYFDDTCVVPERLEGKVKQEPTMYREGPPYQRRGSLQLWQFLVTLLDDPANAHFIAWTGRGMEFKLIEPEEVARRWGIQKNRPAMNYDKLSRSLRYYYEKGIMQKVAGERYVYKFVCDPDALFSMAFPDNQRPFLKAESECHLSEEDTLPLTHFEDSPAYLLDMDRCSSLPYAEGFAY
Sequence of ELF4 (Q99607 whole entry): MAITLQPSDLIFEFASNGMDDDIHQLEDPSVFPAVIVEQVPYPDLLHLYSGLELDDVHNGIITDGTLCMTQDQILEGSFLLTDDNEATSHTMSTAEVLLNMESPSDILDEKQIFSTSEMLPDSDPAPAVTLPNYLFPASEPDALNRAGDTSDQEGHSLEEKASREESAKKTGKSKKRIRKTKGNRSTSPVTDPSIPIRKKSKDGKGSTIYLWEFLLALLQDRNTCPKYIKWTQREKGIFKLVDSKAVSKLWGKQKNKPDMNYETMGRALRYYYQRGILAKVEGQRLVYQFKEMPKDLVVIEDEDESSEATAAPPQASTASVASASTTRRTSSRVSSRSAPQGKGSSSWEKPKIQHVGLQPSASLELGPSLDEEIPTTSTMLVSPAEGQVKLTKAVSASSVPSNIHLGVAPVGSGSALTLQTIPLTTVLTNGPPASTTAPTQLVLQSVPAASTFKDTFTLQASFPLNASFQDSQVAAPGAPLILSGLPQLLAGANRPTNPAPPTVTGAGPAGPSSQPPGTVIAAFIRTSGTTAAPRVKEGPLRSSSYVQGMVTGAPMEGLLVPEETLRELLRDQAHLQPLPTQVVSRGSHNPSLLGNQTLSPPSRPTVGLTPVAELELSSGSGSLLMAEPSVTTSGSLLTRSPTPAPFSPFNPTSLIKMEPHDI
Sequence of HSF1 (Q00613 whole entry): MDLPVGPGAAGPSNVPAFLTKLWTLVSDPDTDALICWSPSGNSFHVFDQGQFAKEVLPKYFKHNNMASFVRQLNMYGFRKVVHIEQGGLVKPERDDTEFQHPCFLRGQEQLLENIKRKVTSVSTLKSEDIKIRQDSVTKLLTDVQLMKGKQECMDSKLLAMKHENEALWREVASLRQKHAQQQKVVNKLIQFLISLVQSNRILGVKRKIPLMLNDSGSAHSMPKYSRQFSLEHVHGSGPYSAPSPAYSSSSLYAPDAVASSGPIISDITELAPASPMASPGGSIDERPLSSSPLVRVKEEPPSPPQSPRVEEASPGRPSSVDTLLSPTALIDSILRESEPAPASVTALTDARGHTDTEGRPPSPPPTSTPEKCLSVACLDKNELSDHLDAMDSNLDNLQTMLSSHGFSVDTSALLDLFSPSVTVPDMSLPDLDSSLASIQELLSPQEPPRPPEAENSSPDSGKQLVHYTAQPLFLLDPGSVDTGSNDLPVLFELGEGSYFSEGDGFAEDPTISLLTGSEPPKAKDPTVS
Sequence of ETV1 (P50549 whole entry): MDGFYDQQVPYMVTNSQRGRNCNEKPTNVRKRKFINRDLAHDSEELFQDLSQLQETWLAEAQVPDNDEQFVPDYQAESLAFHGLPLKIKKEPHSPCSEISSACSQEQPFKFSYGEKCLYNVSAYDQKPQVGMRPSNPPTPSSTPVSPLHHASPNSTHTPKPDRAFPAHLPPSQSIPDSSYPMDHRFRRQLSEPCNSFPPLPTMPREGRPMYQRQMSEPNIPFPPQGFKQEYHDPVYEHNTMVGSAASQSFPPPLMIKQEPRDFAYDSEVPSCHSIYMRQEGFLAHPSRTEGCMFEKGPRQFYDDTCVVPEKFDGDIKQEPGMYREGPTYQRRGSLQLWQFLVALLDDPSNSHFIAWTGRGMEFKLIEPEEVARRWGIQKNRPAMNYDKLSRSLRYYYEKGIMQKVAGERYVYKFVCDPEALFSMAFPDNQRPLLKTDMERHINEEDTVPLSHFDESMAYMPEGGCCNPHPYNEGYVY

In the case of AAACTG, the binding signal in the assay with FEV was 1.06 fold enrichment (6-mer frequency, TF over GST control); in the assay with ETV5 it was 1.09 fold enrichment (6-mer frequency, TF over GST control); with HSF1 it was 1.01 fold enrichment (6-mer frequency, TF over GST control); in the assay with SPIC, 1.07 fold enrichment (6-mer frequency, TF over GST control); in the assay with ELF4, 1.1 fold enrichment (6-mer frequency, TF over GST control); with ELK4 it was 1.06 fold enrichment (6-mer frequency, TF over GST control). In addition, the binding signal with ETV2 was 1.09 fold enrichment (6-mer frequency, TF over GST control); with ELF3 it was 1.01 fold enrichment (6-mer frequency, TF over GST control); in the assay with ETV1, 1.13 fold enrichment (6-mer frequency, TF over GST control).
Turning to TCCGTC, the binding signal was 1.38 fold enrichment (6-mer frequency, TF over GST control) with FEV; 1.31 fold enrichment (6-mer frequency, TF over GST control) with ETV5; 1.04 fold enrichment (6-mer frequency, TF over GST control) in the assay with HSF1; 1.38 fold enrichment (6-mer frequency, TF over GST control) with SPIC; 1.42 fold enrichment (6-mer frequency, TF over GST control) in the assay with ELF4; 1.3 fold enrichment (6-mer frequency, TF over GST control) with ELK4. Further, the binding signal in the assay with ETV2 is 1.35 fold enrichment (6-mer frequency, TF over GST control); with ELF3 it was 1.27 fold enrichment (6-mer frequency, TF over GST control); in the assay with ETV1 it was 1.42 fold enrichment (6-mer frequency, TF over GST control).
As for GAACCC, the binding signal with FEV is 1.17 fold enrichment (6-mer frequency, TF over GST control); with ETV5, 1.2 fold enrichment (6-mer frequency, TF over GST control); with HSF1, 1.03 fold enrichment (6-mer frequency, TF over GST control); with SPIC, 1.29 fold enrichment (6-mer frequency, TF over GST control); in the assay with ELF4 it was 1.22 fold enrichment (6-mer frequency, TF over GST control); with ELK4, 1.2 fold enrichment (6-mer frequency, TF over GST control). The binding signal in the assay with ETV2 was 1 fold enrichment (6-mer frequency, TF over GST control); with ELF3, 1.05 fold enrichment (6-mer frequency, TF over GST control); in the assay with ETV1, 1.19 fold enrichment (6-mer frequency, TF over GST control).
As to TGTCTC, the binding signal is 1.22 fold enrichment (6-mer frequency, TF over GST control) with FEV; 1.33 fold enrichment (6-mer frequency, TF over GST control) in the assay with ETV5; 1.01 fold enrichment (6-mer frequency, TF over GST control) with HSF1; 1.11 fold enrichment (6-mer frequency, TF over GST control) in the assay with SPIC; 1.36 fold enrichment (6-mer frequency, TF over GST control) with ELF4; 1.11 fold enrichment (6-mer frequency, TF over GST control) in the assay with ELK4. Besides, the binding signal with ETV2 is 1.26 fold enrichment (6-mer frequency, TF over GST control); with ELF3, 1.18 fold enrichment (6-mer frequency, TF over GST control); with ETV1, 1.22 fold enrichment (6-mer frequency, TF over GST control).
Consider CCACTG, for which the binding signal is 1.19 fold enrichment (6-mer frequency, TF over GST control) with FEV; 1.15 fold enrichment (6-mer frequency, TF over GST control) with ETV5; 1.08 fold enrichment (6-mer frequency, TF over GST control) in the assay with HSF1; 1.34 fold enrichment (6-mer frequency, TF over GST control) with SPIC; 1.2 fold enrichment (6-mer frequency, TF over GST control) with ELF4; 1.18 fold enrichment (6-mer frequency, TF over GST control) in the assay with ELK4. Further, the binding signal with ETV2 is 1.17 fold enrichment (6-mer frequency, TF over GST control); with ELF3, 1.04 fold enrichment (6-mer frequency, TF over GST control); with ETV1 it was 1.31 fold enrichment (6-mer frequency, TF over GST control).
Take AACGAC: the binding signal is 1.16 fold enrichment (6-mer frequency, TF over GST control) with FEV; 1.14 fold enrichment (6-mer frequency, TF over GST control) with ETV5; 1.01 fold enrichment (6-mer frequency, TF over GST control) in the assay with HSF1; 1.04 fold enrichment (6-mer frequency, TF over GST control) in the assay with SPIC; 1.18 fold enrichment (6-mer frequency, TF over GST control) in the assay with ELF4; 1.03 fold enrichment (6-mer frequency, TF over GST control) in the assay with ELK4. Besides, the binding signal was 1.04 fold enrichment (6-mer frequency, TF over GST control) in the assay with ETV2; 1.02 fold enrichment (6-mer frequency, TF over GST control) with ELF3; 1.15 fold enrichment (6-mer frequency, TF over GST control) in the assay with ETV1.
For CCACGC, the binding signal with FEV is 1.2 fold enrichment (6-mer frequency, TF over GST control); with ETV5, 1.15 fold enrichment (6-mer frequency, TF over GST control); in the assay with HSF1, 1.05 fold enrichment (6-mer frequency, TF over GST control); in the assay with SPIC it was 1.14 fold enrichment (6-mer frequency, TF over GST control); with ELF4 it was 1.22 fold enrichment (6-mer frequency, TF over GST control); with ELK4, 1.19 fold enrichment (6-mer frequency, TF over GST control). The binding signal with ETV2 was 1.14 fold enrichment (6-mer frequency, TF over GST control); in the assay with ELF3 it was 1.24 fold enrichment (6-mer frequency, TF over GST control); with ETV1 it was 1.24 fold enrichment (6-mer frequency, TF over GST control).
Regarding GCACGA, the binding signal was 1.09 fold enrichment (6-mer frequency, TF over GST control) in the assay with FEV; 1.15 fold enrichment (6-mer frequency, TF over GST control) with ETV5; 1.04 fold enrichment (6-mer frequency, TF over GST control) in the assay with HSF1; 1.18 fold enrichment (6-mer frequency, TF over GST control) with SPIC; 1.1 fold enrichment (6-mer frequency, TF over GST control) with ELF4; 1.13 fold enrichment (6-mer frequency, TF over GST control) with ELK4. Moreover, the binding signal with ETV2 was 1.31 fold enrichment (6-mer frequency, TF over GST control); with ELF3, 1.16 fold enrichment (6-mer frequency, TF over GST control); with ETV1, 1.05 fold enrichment (6-mer frequency, TF over GST control).

Values taken from article PMC7862700, “An all-to-all approach to the identification of sequence-specific readers for epigenetic DNA modifications on cytosine”.
